For 7 compounds, nuclei count, normalised and p53-positive nuclei, normalised results are on record in PubChem BioAssay AID1508601 (ICCB-Longwood Screening Facility, Harvard Medical School, 2020).

Where “and” joins values, the source holds several entries; their conditions need not be identical. Identical values can stand only once. The campaign covered roughly 5,700 compounds. About 85 (1%) were called active. This is one part of a sample in which actives are shown more often than they occur. Rule as the data show it: active = p53-positive nuclei above about 36% (passing the limit was not always enough); inactive = the rest. More than one record can exist for a structure, and the calls need not agree.

A short description of assay [1]: p53 stabilisation in HPV-positive human cells, imaging, p53-positive nuclei imaging, 24 h, 48 h (AID 1508601). The conditions noted are these: 24/48 h.
The target of assay [2] is Cellular tumor antigen p53 (Homo sapiens) (UniProt P04637). Described as above. The conditions noted are these: 24/48 h, stronger effect = higher value.
Where [3] appears, read: measured here: cell number at 24 h, Library stock concentration: 10 mM.
[4] abbreviates: measured here: cell number at 48 h, Library stock concentration: 10 mM.
Where [5] appears, read: Library stock concentration: 10 mM.
Where [6] appears, read: measured here: p53 positive nuclei at 24 h, Library stock concentration: 10 mM.
Where [7] appears, read: measured here: cell number at 24 h, concentration not given here.
Setting [8] is: measured here: cell number at 48 h, concentration not given here.
[9] abbreviates: measured here: p53 positive nuclei at 24 h, concentration not given here.
Where [10] appears, read: measured here: cell number at 24 h, Library stock concentration: 3.33 mM.
Setting [11] is: measured here: cell number at 48 h, Library stock concentration: 3.33 mM.
The mark [12] stands for this setting: Library stock concentration: 3.33 mM.
Where [13] appears, read: measured here: p53 positive nuclei at 24 h, Library stock concentration: 3.33 mM.

Cellular tumor antigen p53 (Homo sapiens), sequence (P04637 whole entry, looked up): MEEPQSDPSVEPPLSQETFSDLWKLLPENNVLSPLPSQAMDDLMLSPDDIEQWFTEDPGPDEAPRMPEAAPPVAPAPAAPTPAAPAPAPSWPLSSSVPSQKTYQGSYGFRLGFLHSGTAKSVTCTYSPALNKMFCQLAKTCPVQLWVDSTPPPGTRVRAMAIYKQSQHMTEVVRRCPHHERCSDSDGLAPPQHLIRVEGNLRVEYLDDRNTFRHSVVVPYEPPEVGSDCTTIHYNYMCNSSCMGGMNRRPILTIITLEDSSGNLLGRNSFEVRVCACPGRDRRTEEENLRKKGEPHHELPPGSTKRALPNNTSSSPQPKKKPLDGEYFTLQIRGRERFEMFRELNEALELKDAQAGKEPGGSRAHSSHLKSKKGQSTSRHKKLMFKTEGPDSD

On to `CC1=C(O)C(=O)C=C2C1=CC=C1[C@@]2(C)CC[C@@]2(C)C3C[C@](C)(C(=O)O)CC[C@]3(C)CC[C@]12C` (stereo partly drawn), for which the nuclei count, normalised in assay [1] (measured here: cell number at 24 h, Library stock concentration: 46 uM) was 117%; in assay [1] (measured here: cell number at 24 h, Library stock concentration: 278 uM), 114%; in assay [1] (measured here: cell number at 24 h, Library stock concentration: 1.67 mM), 57.4%; in assay [1] (setting [3]), 47.5%; in assay [1] (measured here: cell number at 48 h, Library stock concentration: 46 uM), 112%; in assay [1] (measured here: cell number at 48 h, Library stock concentration: 278 uM) it was 104%. Further, the nuclei count, normalised is 48.7% in assay [1] (measured here: cell number at 48 h, Library stock concentration: 1.67 mM) and 31.9% in assay [1] (setting [4]). In addition, the p53-positive nuclei, normalised was 0.197% (inactive) in assay [2] (Library stock concentration: 46 uM); 0.188% (inactive) in assay [2] (Library stock concentration: 278 uM); 8.51% (inactive) in assay [2] (Library stock concentration: 1.67 mM); 26.6% (inactive) in assay [2] (setting [5]); -0.0305% in assay [2] (measured here: p53 positive nuclei at 24 h, Library stock concentration: 46 uM); -0.0276% in assay [2] (measured here: p53 positive nuclei at 24 h, Library stock concentration: 278 uM). Also, the p53-positive nuclei, normalised was found to be 9.81% in assay [2] (measured here: p53 positive nuclei at 24 h, Library stock concentration: 1.67 mM) and 29.3% in assay [2] (setting [6]).
Consider `CC1=C(O)C(=O)C=C2C1=CC=C1[C@@]2(C)CCC2(C)C3C[C@](C)(C(=O)O)CC[C@]3(C)CC[C@]12C` (stereo partly drawn), for which the nuclei count, normalised came out at 94.9% in assay [1] (measured here: cell number at 24 h, Library stock concentration: 80 uM); 109% in assay [1] (measured here: cell number at 24 h, Library stock concentration: 400 uM); 92% in assay [1] (measured here: cell number at 24 h, Library stock concentration: 2 mM); 46.3% in assay [1] (setting [3]); 95.5% in assay [1] (measured here: cell number at 48 h, Library stock concentration: 80 uM); 109% in assay [1] (measured here: cell number at 48 h, Library stock concentration: 400 uM). Also, the nuclei count, normalised in assay [1] (measured here: cell number at 48 h, Library stock concentration: 2 mM) is 91.7%; in assay [1] (setting [4]), 28.8%. Further, the p53-positive nuclei, normalised in assay [2] (Library stock concentration: 80 uM) was 0.0324% (inactive); in assay [2] (Library stock concentration: 400 uM) it was 0.159% (inactive); in assay [2] (Library stock concentration: 2 mM), 0.635% (inactive); in assay [2] (setting [5]), 9.53% (inactive); in assay [2] (measured here: p53 positive nuclei at 24 h, Library stock concentration: 80 uM) it was 0.113%; in assay [2] (measured here: p53 positive nuclei at 24 h, Library stock concentration: 400 uM) it was 0.398%. The p53-positive nuclei, normalised in assay [2] (measured here: p53 positive nuclei at 24 h, Library stock concentration: 2 mM) is 0.116%; in assay [2] (setting [6]), 10.2%.
`CC1=C(O)C(=O)C=C2C1=CC=C1[C@@]2(C)CC[C@@]2(C)[C@@H]3C[C@](C)(C(=O)O)CC[C@]3(C)CC[C@]12C`: the nuclei count, normalised in assay [1] (setting [7]) is 88.7% and 27%; in assay [1] (setting [8]), 109% and 15.7%. The p53-positive nuclei, normalised in assay [2] (concentration not given here) was 0.0329% (inactive) and 96.6% (active); in assay [2] (setting [9]), 0.225% and 93.4%.
Regarding `CCCCCCCCCCCC[N+](C)(C)CCOc1ccccc1`, the nuclei count, normalised in assay [1] (setting [10]) was 115%; in assay [1] (setting [11]) it was 110%. The p53-positive nuclei, normalised was -0.174% (inactive) in assay [2] (setting [12]) and -0.284% in assay [2] (setting [13]).
Take `CCCCC/C=C\C/C=C\C/C=C\C/C=C\CCCCOC(CO)CO`: the figures for the nuclei count, normalised in assay [1] (setting [7]) and in assay [1] (setting [8]) were 104% and 111%, respectively. The figures for the p53-positive nuclei, normalised in assay [2] (concentration not given here) and in assay [2] (setting [9]) were 0.099% (inactive) and 0.34%, respectively.
Regarding `CC=C(C)C(=O)NC(c1ccccc1)C(O)C(=O)OC1C[C@@]2(O)C(OC(=O)c3ccccc3)[C@@H]3[C@]4(OC(C)=O)COC4CC(O)[C@@]3(C)C(=O)C(OC(C)=O)C(=C1C)C2(C)C` (stereo partly drawn), the nuclei count, normalised in assay [1] (setting [10]) was determined as 33.5%; in assay [1] (setting [11]) it was 28.1%. For the same compound, the p53-positive nuclei, normalised is 1.63% (inactive) in assay [2] (setting [12]) and -0.0935% in assay [2] (setting [13]).
With `OC1CN2CCC(O)[C@H]2C(O)C1O` (stereo partly drawn), the nuclei count, normalised came to 98.9% in assay [1] (measured here: cell number at 24 h, Library stock concentration: 500 nM); 116% in assay [1] (measured here: cell number at 24 h, Library stock concentration: 1.5 uM); 110% in assay [1] (measured here: cell number at 24 h, Library stock concentration: 4.6 uM); 107% in assay [1] (measured here: cell number at 24 h, Library stock concentration: 13.7 uM); 109% in assay [1] (measured here: cell number at 24 h, Library stock concentration: 41 uM); 108% in assay [1] (measured here: cell number at 24 h, Library stock concentration: 123 uM). The nuclei count, normalised in assay [1] (measured here: cell number at 24 h, Library stock concentration: 370 uM) is 107%; in assay [1] (measured here: cell number at 24 h, Library stock concentration: 1.111 mM) it was 107%; in assay [1] (measured here: cell number at 24 h, Library stock concentration: 3.333 mM) it was 105%; in assay [1] (setting [3]), 105%; in assay [1] (measured here: cell number at 48 h, Library stock concentration: 500 nM), 102%; in assay [1] (measured here: cell number at 48 h, Library stock concentration: 1.5 uM) it was 111%. Further, the nuclei count, normalised in assay [1] (measured here: cell number at 48 h, Library stock concentration: 4.6 uM) was 108%; in assay [1] (measured here: cell number at 48 h, Library stock concentration: 13.7 uM) it was 105%; in assay [1] (measured here: cell number at 48 h, Library stock concentration: 41 uM), 110%; in assay [1] (measured here: cell number at 48 h, Library stock concentration: 123 uM), 108%; in assay [1] (measured here: cell number at 48 h, Library stock concentration: 370 uM), 106%; in assay [1] (measured here: cell number at 48 h, Library stock concentration: 1.111 mM), 102%. The nuclei count, normalised worked out at 106% in assay [1] (measured here: cell number at 48 h, Library stock concentration: 3.333 mM) and 104% in assay [1] (setting [4]). The p53-positive nuclei, normalised in assay [2] (Library stock concentration: 500 nM) is -0.0904% (inactive); in assay [2] (Library stock concentration: 1.5 uM) it was 0.192% (inactive); in assay [2] (Library stock concentration: 4.6 uM), 0.0933% (inactive); in assay [2] (Library stock concentration: 13.7 uM), -0.133% (inactive); in assay [2] (Library stock concentration: 41 uM), -0.107% (inactive); in assay [2] (Library stock concentration: 123 uM), 0.0873% (inactive). Besides, the p53-positive nuclei, normalised is 0.261% (inactive) in assay [2] (Library stock concentration: 370 uM); -0.0118% (inactive) in assay [2] (Library stock concentration: 1.111 mM); 0.175% (inactive) in assay [2] (Library stock concentration: 3.333 mM); -0.135% (inactive) in assay [2] (setting [5]); -0.068% in assay [2] (measured here: p53 positive nuclei at 24 h, Library stock concentration: 500 nM); 0.213% in assay [2] (measured here: p53 positive nuclei at 24 h, Library stock concentration: 1.5 uM). The p53-positive nuclei, normalised in assay [2] (measured here: p53 positive nuclei at 24 h, Library stock concentration: 4.6 uM) was -0.135%; in assay [2] (measured here: p53 positive nuclei at 24 h, Library stock concentration: 13.7 uM) it was -0.189%; in assay [2] (measured here: p53 positive nuclei at 24 h, Library stock concentration: 41 uM), 0.0835%; in assay [2] (measured here: p53 positive nuclei at 24 h, Library stock concentration: 123 uM), 0.197%; in assay [2] (measured here: p53 positive nuclei at 24 h, Library stock concentration: 370 uM) it was 0.0352%; in assay [2] (measured here: p53 positive nuclei at 24 h, Library stock concentration: 1.111 mM) it was -0.189%. In addition, the p53-positive nuclei, normalised in assay [2] (measured here: p53 positive nuclei at 24 h, Library stock concentration: 3.333 mM) is -0.0741%; in assay [2] (setting [6]), 0.108%.
